Mdm2 MdmX PPI: inhibitors of human Mdm2/MdmX interaction. O15151+Q00987. SaOS-2 split-luciferase Mdm2/MdmX complementation, luminescence. inhibition, % at 8 µM. 330,000 tested, 3% active. AID 485346;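 active means inhibition of at least 50% at 8 µM in the primary screen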
Target sequence (O15151 whole entry, looked up): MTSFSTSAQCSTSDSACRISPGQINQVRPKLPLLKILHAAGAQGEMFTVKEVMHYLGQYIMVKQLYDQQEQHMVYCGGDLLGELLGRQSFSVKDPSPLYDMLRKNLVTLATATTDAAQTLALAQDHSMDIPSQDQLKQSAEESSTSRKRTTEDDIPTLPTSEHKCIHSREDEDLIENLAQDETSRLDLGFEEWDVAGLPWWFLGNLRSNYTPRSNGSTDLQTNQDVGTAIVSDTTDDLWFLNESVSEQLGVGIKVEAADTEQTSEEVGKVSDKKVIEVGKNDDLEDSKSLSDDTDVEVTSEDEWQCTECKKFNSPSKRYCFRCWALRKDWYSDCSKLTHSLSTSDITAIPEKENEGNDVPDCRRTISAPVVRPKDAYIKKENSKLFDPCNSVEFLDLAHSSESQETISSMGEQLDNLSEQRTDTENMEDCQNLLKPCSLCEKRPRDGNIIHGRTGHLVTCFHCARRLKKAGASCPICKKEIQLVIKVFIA
Target sequence (Q00987 whole entry, looked up): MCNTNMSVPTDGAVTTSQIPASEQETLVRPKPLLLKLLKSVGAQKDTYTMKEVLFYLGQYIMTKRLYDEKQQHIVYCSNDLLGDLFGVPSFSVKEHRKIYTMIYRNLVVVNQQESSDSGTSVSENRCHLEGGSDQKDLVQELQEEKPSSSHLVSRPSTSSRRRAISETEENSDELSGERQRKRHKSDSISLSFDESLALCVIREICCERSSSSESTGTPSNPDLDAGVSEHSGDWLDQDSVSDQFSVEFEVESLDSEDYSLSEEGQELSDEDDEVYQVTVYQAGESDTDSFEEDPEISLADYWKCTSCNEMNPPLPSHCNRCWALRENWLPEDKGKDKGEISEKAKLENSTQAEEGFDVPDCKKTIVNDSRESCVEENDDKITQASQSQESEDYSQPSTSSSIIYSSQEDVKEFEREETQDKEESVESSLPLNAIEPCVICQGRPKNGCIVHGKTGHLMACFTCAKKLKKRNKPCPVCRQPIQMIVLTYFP
Jurkat NFkB inh: inhibitors of the PMA/ionomycin-induced NF-kB reporter in Jurkat cells | PMA/ionomycin-induced NF-kB luciferase reporter, luminescence | inhibition, % at 4 µM | 330,000 tested, 0.53% active; in the data active means inhibition above about 50%
697 NFkB inh: lowers PMA/ionomycin-induced NF-kB signal in 697 B cells. 697 B-cell NF-kB luciferase reporter, 16 h. inhibition, % at 4 µM. 330,000 tested, 0.33% active. AID 435022; in the data active means inhibition above about 35%
Beta apoptosis: beta cell apoptosis inhibition; 300,000 tested, 0.8% active; INS-1E cytokine-induced death, ATP luminescence, 48 h; percent of positive-control rescue, neutral wells zero; AID 435005; protection from apoptosis, % (concentration not given with the values);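 active means Every replicate reaches about 75%, or at least half do and their mean reaches it too, limit read from the data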;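 further: 0% = cytokine-treated negative control wells and 100% = positive control rescue; higher means more ATP so stronger rescue from cytokine killing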
Gli-Sufu antag: Gli-Sufu pathway antagonism. Sufu-KO-LIGHT fibroblasts, Gli luciferase reporter luminescence. inhibition, % at 5 µM. 340,000 tested, 0.74% active. AID 588413;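 active means inhibition above about 55%, limit read from the data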;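 further: 0% = DMSO-treated cells and 100% = wells with medium but no cells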
Mdm2-MdmX conf: confirmation of human Mdm2/MdmX interaction inhibitors; AID 489028; shares compounds with Mdm2 MdmX PPI; Mdm2-MdmX binding, luminescent assay; inhibition, % at 8 µM; 10,000 tested, 55% active; in the data active means inhibition above about 40%
Full FLuc ctr: inhibits full-length luciferase, flagging false Mdm2/MdmX hits; shares compounds with Mdm2 MdmX PPI; SaOS-2 full-length luciferase counterscreen, luminescence; inhibition, % at 8 µM; 6,200 tested, 77% active; AID 504607;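 active means mean inhibition at 8 µM reaching about 37%, which flags the compound as non-specific, limit read from the data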;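 further: p53-null SaOS-2 cells with luciferase driven by a doxycycline-inducible promoter; compound on cells about two nights before reading with doxycycline added after day one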
An asterisk follows results filed as active; x = no result shown. The list is not random: actives were taken first. Their share in the collection is about 4%.

SMILES | Mdm2 MdmX PPI | Jurkat NFkB inh | 697 NFkB inh | Beta apoptosis | Gli-Sufu antag | Mdm2-MdmX conf | Full FLuc ctr
COc1ccc(C(=O)NNC(=S)NC(=O)c2ccc(F)cc2)cc1Br | 35 | -3 | 5 | -1 | 1 | x | x
CN(C)c1ccc(NC(=O)/C=C/c2c(Cl)cccc2Cl)cc1 | 64* | -34 | 1 | 6 | -40 | 69* | 50*
CCc1cc2c(=O)[nH]c(-c3ccccn3)nc2s1 | 72* | 46 | -180 | 66 | 58* | 26 | 46*
CC(=O)Nc1cccc(C(=O)/C=C/c2ccc(Br)cc2)c1 | 97* | 4 | 5 | 0 | -22 | 74* | 53*
Cc1ccc(NC(=O)c2cc3c(CO)cnc(C)c3oc2=Nc2cccc(C(N)=O)c2)cc1 | 78* | 12 | 10 | 3 | 0 | 64* | 48*
COc1cc(-c2cc(C(=O)Nc3ccc(C)c(S(=O)(=O)N4CCOCC4)c3)c3ccccc3n2)cc(OC)c1OC | 52* | 7 | -23 | -20 | 2 | 39 | 73*
CSc1ccccc1OCc1cc(C(=O)NCCC2=CCCCC2)no1 | 52* | -7 | -10 | -7 | 7 | 8 | x
Cc1ccc(/C=C2/Sc3ccccc3N(CC(=O)NCC3CCCO3)C2=O)cc1 (centres undefined) | -2 | -11 | -17 | 0 | -7 | x | x
COc1ccc(C2C(C#N)=C(N)OC(C(C)(C)C)=C2C#N)cc1OC (centres undefined) | 12 | 2 | 24 | -4 | 4 | x | x
N/C(=N\c1nc2ccccc2o1)NC(=O)c1cccc(Br)c1 | 59* | 7 | 16 | 10 | -4 | 13 | x
O=C1C=C(c2ccc(F)cc2OCc2ccccc2)C[C@@H](c2ccc(F)cc2)C1 | 13 | 3 | -11 | 65 | 3 | x | x
CN(C)c1nc(Oc2ccc(OCCOc3ccccc3)nn2)nc(N(C)C)n1 | 27 | -11 | 17 | -2 | -2 | x | x
NC(=O)[C@@H]1CC2(CC(c3cccc(NC(=O)COc4ccc(Cl)cc4)c3)=NO2)CN1C(=O)COc1ccc(Cl)cc1 (some centres undefined) | 59* | 17 | -33 | 9 | 3 | 20 | x
COC(=O)c1sc2nc(C)cc(C)c2c1N | 14 | -33 | -22 | x | -6 | x | x
CN(C)c1ccc(/C=N/NC(=O)c2cc(-c3ccc4c(c3)OCO4)n[nH]2)cc1 | 52* | 8 | -68 | x | -23 | 54* | 65*
COc1ccc(/C=C2\CCCc3c2nc2ccccc2c3C(=O)OCC(=O)c2c(N)n(C)c(=O)n(C)c2=O)cc1 | 86* | 15 | -35 | 11 | x | 79* | 44*
Cc1ccc(-c2nnn(CC(=O)N(c3cccc(F)c3)C(C(=O)NC(C)(C)C)c3ccco3)n2)o1 (centres undefined) | 20 | 24 | 27 | 0 | 8 | x | x
CC(C)N1CCc2c(sc(NC(=O)c3ccc([N+](=O)[O-])o3)c2C(N)=O)C1 | 89* | 39 | -8 | 71 | x | 94* | 19
CCc1ccc(NC(=O)CSc2nc3ccccc3c(=O)n2CCCC(=O)N2CCCC2)cc1 | 52* | 15 | -17 | x | -4 | 49* | 42*
COc1ccc(C2CC(=O)N(C)c3ccccc3S2)cc1 (centres undefined) | 68* | -7 | 6 | -10 | 25 | 47* | 97*
Cc1cc(C)cc(CC(Cc2nc3ccccc3[nH]2)c2nc3ccccc3[nH]2)c1 (centres undefined) | 91* | -14 | -36 | 46 | -16 | 24 | x
O=C(c1cn(-c2ccccc2)nc1-c1cccc([N+](=O)[O-])c1)N1CCCCC1 | -10 | 1 | -6 | 6 | 10 | x | x
O=S(=O)(CCc1ccccc1)CS(=O)(=O)CCc1ccccc1 | x | x | x | x | -3 | x | x
O=c1c2cc(NC(=S)N3CCCCCC3)ccc2nc2n1CCCCC2 | 10 | -3 | 1 | -6 | 35 | x | x
CCCCC(OC(=O)c1ccco1)C(=O)NCc1ccc(C)cc1 (centres undefined) | 3 | -11 | -3 | -1 | 15 | x | x
SMILES | Mdm2 MdmX PPI | Jurkat NFkB inh | 697 NFkB inh | Beta apoptosis | Gli-Sufu antag | Mdm2-MdmX conf | Full FLuc ctr
O=C(NCC(=O)N1CCC2(CC1)NCCc1[nH]cnc12)c1ccccc1F | 18 | 7 | 12 | -7 | 4 | x | x
CC(=O)Nc1cccc(C(=O)/C=C/c2ccc(F)cc2)c1 | 73* | -7 | 15 | 4 | -20 | 25 | x
CCn1c(=S)sc2c(=O)[nH]c(SCC(=O)Nc3cc(OC)ccc3OC)nc21 | 11 | 4 | 11 | -7 | 0 | x | x
CCCNC(=O)NC(=O)c1cnccc1C(F)(F)F | -2 | -2 | 6 | -4 | -1 | x | x
Cc1cc(C[n+]2ncsc2N)c2ncccc2c1 | 99* | -4 | 9 | -4 | 2 | 17 | x
O=C(NCc1ccc2c(c1)OCO2)c1nc(S(=O)(=O)Cc2ccccc2)ncc1Cl | 63* | 8 | -20 | x | 3 | 45* | 14
COc1ccc(CNC(=O)c2nc(S(=O)(=O)Cc3ccccc3)ncc2Cl)cc1 | 77* | 2 | -55 | 15 | 6 | 94* | 1
O=C(NCc1ccc2c(c1)OCO2)c1nc(S(=O)(=O)Cc2ccccc2F)ncc1Cl | 78* | -3 | -55 | 7 | 4 | 52* | 51*
CC(C)(C)NC(=O)C(c1ccc(-c2ccccc2)cc1)N(C[C@H]1CC[C@@H]([C@@H]2CC[C@H](CO)O2)O1)C(=O)c1ccc2ccccc2c1 (some centres undefined) | 22 | x | 11 | x | 0 | x | x
CCc1ccc(NC(=O)C2CCN(S(=O)(=O)c3cccs3)CC2)cc1 | 7 | -25 | -25 | 9 | -6 | x | x
c1ccc(COc2ccccc2CNc2nn[nH]n2)cc1 | -3 | 4 | -9 | -9 | -2 | x | x
O=C(OCn1ncc(Cl)c(Cl)c1=O)c1cccc(C(F)(F)F)c1 | 82* | 5 | -5 | 7 | 6 | 100* | 52*
CCOc1ccc(N(CC(=O)NC2CCCCC2)C(=O)CSc2nnc(COc3ccccc3)o2)cc1 | 55* | 10 | -41 | 5 | 4 | 32 | x
Cn1nnnc1Sc1ncnc2scc(-c3ccc(C(F)(F)F)cc3)c12 | 98* | 25 | -80 | 12 | -4 | 99* | 50*
COc1cc(CCN2C(=O)c3cccc4cccc(c34)C2=O)c(S(=O)(=O)NCCCO)cc1OC | 34 | 9 | 4 | 15 | -7 | x | x
Cc1ccc2c(c1)N=C(c1ccccc1)CC(C(Cl)Cl)=N2 | -132 | -143 | -245 | 15 | -1 | x | x
COC(=O)N1C(=O)[C@@](c2ccccc2)(C2CCCC2)N1C(=O)OC | 74* | -4 | 4 | 1 | -9 | 35 | x
CCOC(=O)C1=C(C)OC(N)=C(C#N)C1c1cc(OC)c2c(c1)OCO2 (centres undefined) | -1 | -6 | 27 | -8 | 11 | x | x
Cc1ccc(S(=O)(=O)N2C(=O)CCC2C(=O)O/N=C(\N)c2ccccc2)cc1 (centres undefined) | 14 | -1 | 11 | -5 | 4 | x | x

From PubChem
